# Data taken from PubChem BioAssay (EPA / NIEHS).
# Several values for one entry are separate records, joined by “and”; a condition that tells them apart may be missing. Equal entries are not always repeated. Where a structure was tested more than once in an assay, its records may differ in their call. Activity calls are given as the source filed them. Rule for the calls: active = hit-call score of the fitted dose curve at least 0.9, where 1 is the maximum; inactive = score below 0.9.
# How the values were obtained:
# [1] = target: Transcription factor E2F1 (Homo sapiens) (UniProt Q01094); assay: ATG_E2F_CIS: Attagene CIS-FACTORIAL HepG2 Assay for human E2F Transcription Factor 1 (AID 2282935); settings: HepG2 Attagene cis-reporter, E2F reporter RNA transcripts; actives raise or lower the signal
# Chain of Transcription factor E2F1 (Homo sapiens) (Q01094 whole entry, looked up): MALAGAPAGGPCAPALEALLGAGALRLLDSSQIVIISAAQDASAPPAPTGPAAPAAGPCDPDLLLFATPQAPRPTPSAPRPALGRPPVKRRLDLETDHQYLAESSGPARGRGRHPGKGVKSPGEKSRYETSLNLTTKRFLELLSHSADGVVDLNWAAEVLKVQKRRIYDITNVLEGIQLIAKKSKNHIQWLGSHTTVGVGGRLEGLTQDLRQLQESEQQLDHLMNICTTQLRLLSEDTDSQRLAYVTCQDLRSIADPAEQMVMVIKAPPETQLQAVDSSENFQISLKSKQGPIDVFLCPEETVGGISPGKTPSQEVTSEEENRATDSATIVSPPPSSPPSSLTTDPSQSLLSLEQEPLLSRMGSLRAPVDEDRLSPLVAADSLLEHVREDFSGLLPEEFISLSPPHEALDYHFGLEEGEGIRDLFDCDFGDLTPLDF
# Outline: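 Total RNA from 24 h-treated, reporter-transfected HepG2 cells undergoes DNase I treatment, oligo(dT) reverse transcription, PCR and 6-FAM primer extension before capillary electrophoresis.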
# [2] = ATG_E_Box_CIS: Attagene CIS-FACTORIAL HepG2 Assay for human Enhancer Box (E-box) (AID 2282936); settings: HepG2 E-box cis-reporter transcription, actives raise or lower the signal
# Outline: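 DMSO served as negative control and baseline for bidirectional fitting. Human hepatoma HepG2 cells, transiently transfected with cis-reporter constructs, were dosed 24 h; reporter mRNA read by RT-PCR and capillary electrophoresis.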
# [3] = ATG_M_61_CIS: Attagene CIS-FACTORIAL HepG2 Assay for M61 Transcription Factor (Internal Marker) (AID 2282937); settings: HepG2 Attagene CIS-FACTORIAL M61 internal marker reporter; actives raise or lower the signal
# Outline: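 Endogenous transcription factor activity in HepG2 is read through transiently transfected cis-element reporter units. After 24 h dosing, RNA undergoes reverse transcription, PCR and primer extension with 6-FAM before capillary electrophoresis; DMSO-referenced bidirectional fit.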
# [4] = ATG_M_19_CIS: Attagene CIS-FACTORIAL HepG2 Assay for M19 Transcription Factor (Internal Marker) (AID 2282939); settings: HepG2 Attagene CIS-FACTORIAL M19 internal marker reporter; actives raise or lower the signal
# Outline: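 Background-control endpoint from a multiplexed HepG2 reporter panel. Cells carrying cis-regulated reporter constructs are treated 24 h, then reporter transcripts are amplified, fluorescently labelled and sized by capillary electrophoresis. DMSO defines baseline.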
# [5] = ATG_ERE_CIS: Attagene CIS-FACTORIAL HepG2 Assay for Estrogen Response Element (ERE) (AID 2282940); settings: HepG2 ERE cis-reporter, Attagene RNA transcript; actives raise or lower the signal
# Outline: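 Cells used were human hepatoma HepG2, transfected with multiple reporter transcription units under cis-regulatory promoters. Reporter mRNA, read 24 h post-dosing via fluorescent RT-PCR products on capillary electrophoresis, was fitted bidirectionally relative to DMSO.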
# [6] = ATG_Ets_CIS: Attagene CIS-FACTORIAL HepG2 Assay for human Erythroblast Transformation Specific (ETS) (AID 2282941); settings: HepG2 ETS cis-reporter transcription, actives raise or lower the signal
# Outline: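 HepG2 cells transfected with multiple cis-regulated reporter units measuring endogenous ETS-driven transcription, 24 h after dosing. Reporter mRNA quantified by RT-PCR with capillary electrophoresis; bidirectional fit relative to DMSO.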
# [7] = target: Hepatocyte nuclear factor 3-beta (Homo sapiens) (UniProt Q9Y261); assay: ATG_FoxA2_CIS: Attagene CIS-FACTORIAL HepG2 Assay for human Forkhead box A2 (FOXA2) (AID 2282942); settings: HepG2 cis-reporter transcription factor activity, 24 h; actives raise or lower the signal
# Chain of Hepatocyte nuclear factor 3-beta (Homo sapiens) (Q9Y261 whole entry, looked up): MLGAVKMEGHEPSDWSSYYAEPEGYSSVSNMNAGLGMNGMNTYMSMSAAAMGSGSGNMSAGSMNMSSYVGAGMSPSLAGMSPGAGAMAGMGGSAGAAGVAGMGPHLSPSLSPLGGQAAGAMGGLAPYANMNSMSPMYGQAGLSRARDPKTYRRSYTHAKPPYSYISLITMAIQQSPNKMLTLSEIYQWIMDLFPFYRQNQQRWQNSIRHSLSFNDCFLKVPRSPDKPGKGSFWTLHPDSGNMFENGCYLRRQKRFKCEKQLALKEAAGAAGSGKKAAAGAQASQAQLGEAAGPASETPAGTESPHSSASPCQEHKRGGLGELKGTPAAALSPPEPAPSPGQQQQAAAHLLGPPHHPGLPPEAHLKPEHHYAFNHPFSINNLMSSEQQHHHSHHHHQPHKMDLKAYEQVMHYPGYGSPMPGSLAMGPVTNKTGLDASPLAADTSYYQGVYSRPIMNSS
# Outline: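 Reporter transcript induction is measured by fluorescence after capillary electrophoresis of RT-PCR products from HepG2 cells exposed 24 h. Cis-regulated reporter units report endogenous factor activity; curves fitted both directions against DMSO.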
# [8] = ATG_FoxO_CIS: Attagene CIS-FACTORIAL HepG2 Assay for human Forkhead box O (FoxO) (AID 2282943); settings: HepG2 Attagene cis-reporter, FoxO element, mRNA; actives raise or lower the signal
# Outline: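 Human hepatoma HepG2 cells carry transiently introduced reporter transcription units controlled by cis promoter elements. Chemical treatment lasted 24 h, and mRNA signal was compared with DMSO.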
# [9] = ATG_GATA_CIS: Attagene CIS-FACTORIAL HepG2 Assay for human GATA Binding Protein (AID 2282944); settings: HepG2 GATA cis-element reporter, Attagene multiplex mRNA; actives raise or lower the signal
# Outline: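 Endogenous transcription factor activity was captured through cis-promoter-driven reporters in transfected HepG2 cells. After 24 h exposure, reporter transcripts were quantified by RT-PCR with fluorescent capillary electrophoresis, and responses fitted both directions against DMSO.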
# [10] = ATG_GLI_CIS: Attagene CIS-FACTORIAL HepG2 Assay for human Zinc Finger Protein GLI1 (AID 2282945); settings: HepG2, Attagene cis-factorial reporter mRNA, GLI element; actives raise or lower the signal
# Outline: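 Bidirectional curve fits relative to DMSO, using reporter mRNA levels from RT-PCR plus capillary electrophoresis. Cells were HepG2 transiently carrying cis-regulated reporter constructs, harvested 24 h after dosing.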
# [11] = target: Bile acid receptor (Homo sapiens) (UniProt Q96RI1); assay: ATG_IR1_CIS: Attagene CIS-FACTORIAL HepG2 Assay for human Nuclear Receptor Subfamily 1 Group H Member 4 (NR1H4), IR1 submotif (AID 2282946); settings: IR1 reporter transcription, actives raise or lower the signal
# Chain of Bile acid receptor (Homo sapiens) (Q96RI1 whole entry, looked up, the tested form may be a part): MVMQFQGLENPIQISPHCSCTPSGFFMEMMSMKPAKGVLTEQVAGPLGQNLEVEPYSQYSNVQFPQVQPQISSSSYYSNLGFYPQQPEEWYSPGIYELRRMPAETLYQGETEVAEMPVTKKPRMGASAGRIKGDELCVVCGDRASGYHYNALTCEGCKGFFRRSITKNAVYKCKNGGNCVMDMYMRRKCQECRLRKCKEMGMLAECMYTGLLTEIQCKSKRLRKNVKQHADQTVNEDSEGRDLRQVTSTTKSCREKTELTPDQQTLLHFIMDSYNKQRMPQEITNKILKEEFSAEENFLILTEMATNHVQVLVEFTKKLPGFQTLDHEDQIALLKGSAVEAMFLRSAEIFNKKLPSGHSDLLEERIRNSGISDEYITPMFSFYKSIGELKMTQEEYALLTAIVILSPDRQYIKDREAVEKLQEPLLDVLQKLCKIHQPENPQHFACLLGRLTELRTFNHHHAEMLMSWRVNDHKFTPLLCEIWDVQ
# Outline: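 Cells (human HepG2) carry transiently transfected cis-promoter reporter transcription units. Compounds are incubated 24 h, total RNA is reverse-transcribed and amplified, and labelled fragments are resolved by capillary electrophoresis. Curves use DMSO as baseline.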
# [12] = ATG_GRE_CIS: Attagene CIS-FACTORIAL HepG2 Assay for human Glucocorticoid Response Elements (GRE) (AID 2282947); settings: HepG2 GRE cis-reporter, Attagene multiplex mRNA; actives raise or lower the signal
# Outline: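 Assay uses human hepatoma HepG2 cells transfected with cis-promoter reporter units, exposed 24 h. mRNA from reporters detected by RT-PCR plus capillary electrophoresis; DMSO serves as negative control and baseline.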
# [13] = ATG_ISRE_CIS: Attagene CIS-FACTORIAL HepG2 Assay for human Interferon Regulatory Factor 1 (IRF1) binding to an Interferon-Stimulated Response Element (ISRE) (AID 2282948); settings: HepG2 ISRE cis-reporter (Attagene), mRNA transcription readout; actives raise or lower the signal
# Outline: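 Transiently transfected HepG2 cells carrying cis-element reporter units, dosed 24 hours. Reporter mRNA quantified by RT-PCR, fluorescent primer extension, HpaI digestion and capillary electrophoresis. Bidirectional fitting relative to DMSO.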
# [14] = ATG_M_32_CIS: Attagene CIS-FACTORIAL HepG2 Assay for M32 Transcription Factor (Internal Marker) (AID 2282949); settings: HepG2 Attagene cis-factorial M32 reporter, mRNA; actives raise or lower the signal;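 note: background control marker of the multiplexed CIS panel rather than a real target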
# Outline: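 Internal background marker read-out: RT-PCR/capillary electrophoresis fluorescence of reporter transcripts from transiently transfected HepG2 cells after 24 h chemical exposure. Activity fitted bidirectionally relative to DMSO negative control.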
# [15] = target: Hypoxia-inducible factor 1-alpha (Homo sapiens) (UniProt Q16665); assay: ATG_HIF1a_CIS: Attagene CIS-FACTORIAL HepG2 Assay for human Hypoxia Inducible Factor 1 (HIF1A) (AID 2282951); settings: HepG2 Attagene cis-factorial HIF1a reporter transcription; actives raise or lower the signal
# Chain of Hypoxia-inducible factor 1-alpha (Homo sapiens) (Q16665 whole entry, looked up): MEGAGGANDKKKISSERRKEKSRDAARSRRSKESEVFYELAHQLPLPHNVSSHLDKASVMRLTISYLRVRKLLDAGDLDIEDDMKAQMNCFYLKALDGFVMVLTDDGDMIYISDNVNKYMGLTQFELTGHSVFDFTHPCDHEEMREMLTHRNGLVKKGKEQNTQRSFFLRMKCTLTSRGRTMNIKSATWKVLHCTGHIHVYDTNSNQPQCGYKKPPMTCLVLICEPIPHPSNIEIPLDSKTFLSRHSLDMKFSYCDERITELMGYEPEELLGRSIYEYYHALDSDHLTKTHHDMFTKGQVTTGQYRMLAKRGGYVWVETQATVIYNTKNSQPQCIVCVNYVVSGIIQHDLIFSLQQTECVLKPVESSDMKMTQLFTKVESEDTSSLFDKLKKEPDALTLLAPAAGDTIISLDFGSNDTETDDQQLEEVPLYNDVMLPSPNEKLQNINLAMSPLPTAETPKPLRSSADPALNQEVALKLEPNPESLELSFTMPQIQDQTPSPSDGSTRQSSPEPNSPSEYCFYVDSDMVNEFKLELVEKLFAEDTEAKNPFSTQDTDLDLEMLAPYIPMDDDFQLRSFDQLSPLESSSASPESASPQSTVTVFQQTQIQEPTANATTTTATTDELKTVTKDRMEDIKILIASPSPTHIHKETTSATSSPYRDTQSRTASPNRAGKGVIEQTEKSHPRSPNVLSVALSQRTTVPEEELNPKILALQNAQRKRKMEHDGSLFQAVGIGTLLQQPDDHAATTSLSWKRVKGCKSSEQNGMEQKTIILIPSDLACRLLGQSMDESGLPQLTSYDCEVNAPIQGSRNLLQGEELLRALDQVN
# Outline: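 Fluorescence intensity of capillary-separated, 6-FAM-labelled reporter amplicons gives mRNA induction in HepG2 cells carrying transfected cis-promoter reporter units; cells exposed 24 h, responses fitted up or down from DMSO.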
# [16] = target: Hepatocyte nuclear factor 6 (Homo sapiens) (UniProt Q9UBC0); assay: ATG_HNF6_CIS: Attagene CIS-FACTORIAL HepG2 Assay for human Hepatocyte Nuclear Factor 6 (HNF6) (AID 2282952); settings: HepG2 Attagene cis-factorial HNF6 reporter transcription; actives raise or lower the signal
# Chain of Hepatocyte nuclear factor 6 (Homo sapiens) (Q9UBC0 whole entry, looked up, the tested form may be a part): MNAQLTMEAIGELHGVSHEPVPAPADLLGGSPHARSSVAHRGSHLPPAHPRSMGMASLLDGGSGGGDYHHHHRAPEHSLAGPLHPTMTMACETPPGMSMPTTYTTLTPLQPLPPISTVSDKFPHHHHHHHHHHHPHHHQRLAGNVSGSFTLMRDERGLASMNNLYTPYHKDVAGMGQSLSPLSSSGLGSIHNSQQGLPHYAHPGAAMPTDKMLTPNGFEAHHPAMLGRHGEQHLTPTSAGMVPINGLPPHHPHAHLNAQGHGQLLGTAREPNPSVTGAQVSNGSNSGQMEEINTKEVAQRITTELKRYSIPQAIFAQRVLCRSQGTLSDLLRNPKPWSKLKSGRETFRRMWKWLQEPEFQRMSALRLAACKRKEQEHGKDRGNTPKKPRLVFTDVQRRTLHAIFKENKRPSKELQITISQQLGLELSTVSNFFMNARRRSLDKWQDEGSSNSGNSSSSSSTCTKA
# Outline: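 HepG2 cells transiently transfected with cis-element-driven multiplexed reporter units measuring endogenous transcription factor activity. After 24 h exposure, reporter mRNA quantified by RT-PCR, FAM-labelled fragments and capillary electrophoresis; bidirectional fitting versus DMSO.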
# [17] = ATG_MRE_CIS: Attagene CIS-FACTORIAL HepG2 Assay for human Metal Responsive Element (MRE) (AID 2282954); settings: HepG2 MRE cis-reporter transcription, Attagene multiplex; actives raise or lower the signal
# Outline: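 After a 24 h chemical exposure, transiently transfected HepG2 cells yield RNA whose reporter sequences are amplified, FAM-labelled and sized by capillary electrophoresis. Curves are fitted bidirectionally relative to DMSO.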
# [18] = ATG_EGR_CIS: Attagene CIS-FACTORIAL HepG2 Assay for human Early Growth Response 1 (EGR1) (AID 2282938); settings: HepG2 Attagene CIS-FACTORIAL EGR reporter mRNA; actives raise or lower the signal
# Outline: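 Activity is taken as induction or loss of reporter mRNA versus DMSO, fitted bidirectionally. Transcripts from cis-regulated reporter units in transiently transfected HepG2 were measured after 24 h by RT-PCR with capillary electrophoresis.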
# [19] = target: Heat shock factor protein 1 (Homo sapiens) (UniProt Q00613); assay: ATG_HSE_CIS: Attagene CIS-FACTORIAL HepG2 Assay for human Heat Shock Transcription Factor 1 (HSE) (AID 2282953); settings: HepG2 HSE cis-reporter, Attagene RNA transcription; actives raise or lower the signal
# Chain of Heat shock factor protein 1 (Homo sapiens) (Q00613 whole entry, looked up, the tested form may be a part): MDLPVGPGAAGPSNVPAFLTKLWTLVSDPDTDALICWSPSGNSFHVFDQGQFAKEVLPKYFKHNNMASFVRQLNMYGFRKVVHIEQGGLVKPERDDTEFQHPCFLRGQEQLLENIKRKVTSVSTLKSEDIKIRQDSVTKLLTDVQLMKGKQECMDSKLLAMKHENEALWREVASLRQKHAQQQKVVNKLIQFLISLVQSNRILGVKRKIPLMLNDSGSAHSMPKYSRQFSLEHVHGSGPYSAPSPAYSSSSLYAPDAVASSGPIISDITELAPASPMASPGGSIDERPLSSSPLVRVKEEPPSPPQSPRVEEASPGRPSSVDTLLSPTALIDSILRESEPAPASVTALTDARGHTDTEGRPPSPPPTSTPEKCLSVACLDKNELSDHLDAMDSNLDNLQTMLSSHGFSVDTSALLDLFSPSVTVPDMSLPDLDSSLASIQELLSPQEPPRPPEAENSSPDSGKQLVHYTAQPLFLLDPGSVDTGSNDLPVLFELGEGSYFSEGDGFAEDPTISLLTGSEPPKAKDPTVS
# Outline: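 Cells were transfected with cis-element-driven reporter constructs, dosed for 24 h, then total RNA was reverse-transcribed and reporter cDNA amplified, FAM-labelled and digested with HpaI. Fragments were resolved by capillary electrophoresis; gain or loss was fitted against DMSO.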
# [20] = ATG_M_06_CIS: Attagene CIS-FACTORIAL HepG2 Assay for M06 Transcription Factor (Internal Marker) (AID 2282950); settings: HepG2 Attagene CIS-FACTORIAL M06 internal marker reporter; actives raise or lower the signal
# Outline: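 Steps: transfect HepG2 with multiplexed cis-element reporter constructs; dose chemical 24 h; extract RNA with DNase treatment; reverse-transcribe, PCR-amplify, 6-FAM label, HpaI digest; separate fragments by capillary electrophoresis. Activity fitted both directions versus DMSO.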
compound,measurement,setting,value
N#Cc1nn(-c2c(Cl)cc(C(F)(F)F)cc2Cl)c(N)c1S(=O)C(F)(F)F (configuration not stated),outcome,[1],inactive
same,AC50,[2],29 µM (active)
same,outcome,[2],inactive
same,outcome,[3],inactive
same,outcome,[4],inactive
same,outcome,[5],inactive
same,outcome,[6],inactive
same,outcome,[7],inactive
same,outcome,[8],inactive
same,outcome,[9],inactive
same,outcome,[10],inactive
same,outcome,[11],inactive
same,AC50,[12],29 µM (active)
same,outcome,[12],inactive
same,outcome,[13],inactive
same,outcome,[14],inactive
same,outcome,[15],inactive
same,AC50,[16],44.7 µM (active)
same,outcome,[16],inactive
same,AC50,[17],38.8 µM (active)
same,outcome,[17],inactive
N#Cc1cc(Br)c(O)c(Br)c1,outcome,[1],inactive
same,outcome,[2],inactive
same,outcome,[3],inactive
same,outcome,[18],inactive
same,outcome,[4],inactive
same,AC50,[5],6.61 µM (active)
same,outcome,[6],inactive
same,outcome,[7],inactive
same,outcome,[8],inactive
same,outcome,[9],inactive
same,outcome,[10],inactive
same,outcome,[11],inactive
same,outcome,[12],inactive
same,outcome,[13],inactive
same,outcome,[14],inactive
same,outcome,[15],inactive
same,outcome,[16],inactive
same,outcome,[19],inactive
same,AC50,[17],39.9 µM (active)
CC1=C(C(=O)Nc2ccccc2)SCCO1,outcome,[1],inactive
same,outcome,[2],inactive
same,outcome,[3],inactive
same,outcome,[4],inactive
same,outcome,[5],inactive
same,outcome,[6],inactive
same,outcome,[7],inactive
same,outcome,[8],inactive
same,outcome,[9],inactive
same,outcome,[10],inactive
same,outcome,[11],inactive
same,outcome,[12],inactive
same,outcome,[13],inactive
same,outcome,[14],inactive
same,outcome,[20],inactive
same,outcome,[15],inactive
same,outcome,[16],inactive
same,outcome,[17],inactive
C=CCC1=C(C)C(OC(=O)C2C(C=C(C)C)C2(C)C)CC1=O (configuration not stated),AC50,[1],132 µM (active)
same,outcome,[1],inactive
same,AC50,[2],46.9 µM (active)
same,outcome,[2],inactive
same,outcome,[3],inactive
same,AC50,[18],33.4 µM (active) [middle of 5 runs]
same,outcome,[18],inactive
same,AC50,[4],161 µM (active)
same,outcome,[4],inactive
same,AC50,[5],35 µM (active) and 26.7 µM (active) and 12.7 µM (active)
same,outcome,[5],inactive
same,AC50,[6],163 µM (active)
same,outcome,[6],inactive
same,AC50,[7],83.3 µM (active) and 125 µM (active) and 50 µM (active)
same,outcome,[7],inactive
same,AC50,[8],152 µM (active)
same,outcome,[8],inactive
same,outcome,[9],inactive
same,AC50,[10],67.2 µM (active) [middle of 5 runs]
same,outcome,[10],inactive
same,AC50,[11],54.7 µM (active)
same,outcome,[11],inactive
same,outcome,[12],inactive
same,outcome,[13],inactive
same,AC50,[14],107 µM (active)
same,outcome,[14],inactive
same,AC50,[15],35 µM (active) [middle of 4 runs]
same,outcome,[15],inactive
same,outcome,[16],inactive
same,AC50,[17],43.8 µM (active) [middle of 6 runs]
O=C(O)COc1nc(Cl)c(Cl)cc1Cl,outcome,[1],inactive
same,outcome,[2],inactive
same,outcome,[3],inactive
same,outcome,[18],inactive
same,outcome,[4],inactive
same,outcome,[5],inactive
same,outcome,[6],inactive
same,outcome,[7],inactive
same,outcome,[8],inactive
same,outcome,[9],inactive
same,outcome,[10],inactive
same,outcome,[11],inactive
same,outcome,[12],inactive
same,outcome,[13],inactive
same,outcome,[14],inactive
same,outcome,[20],inactive
same,outcome,[15],inactive
same,outcome,[16],inactive
same,outcome,[17],inactive
